Test results reported in PubChem BioAssay AID1240 (Sanford-Burnham Center for Chemical Genomics, 2008).
About 800 (1.6%) of roughly 50,000 compounds showed an effect of 50% or more. This excerpt belongs to a sample that is enriched for strong results.

biological target: Bcl-2-like protein 10 (Homo sapiens) (UniProt Q9HD36); test: TR3 peptide-Bcl-B binding displacers, biochemical primary FP assay, phenotype converters (AID 1240); conditions: GST-Bcl-B / FITC-TR3 peptide fluorescence polarization; stronger effect = higher value; compound at 3.75 mg/L;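 further: 0% = Bcl-B with tracer peptide and DMSO and 100% = tracer peptide lacking Bcl-B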
Sequence (Q9HD36 whole entry, looked up): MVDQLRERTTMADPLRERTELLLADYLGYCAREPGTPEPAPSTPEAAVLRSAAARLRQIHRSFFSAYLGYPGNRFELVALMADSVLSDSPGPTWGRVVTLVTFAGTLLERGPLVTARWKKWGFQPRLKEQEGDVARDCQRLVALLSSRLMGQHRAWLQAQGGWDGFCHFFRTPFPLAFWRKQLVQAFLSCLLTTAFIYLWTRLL

In order of rising displacement:
1. COc1ccc(C)cc1NC(=O)CN(Cc1ccccc1)S(=O)(=O)c1ccc(OC)c(OC)c1  -46.5%
2. CCOC(=O)c1csc(NC(=O)c2ccc(C(=O)c3ccccc3)cc2)n1  -24.4%
3. COc1ccccc1C(=O)N1CCN(c2nc3ccc([N+](=O)[O-])cc3s2)CC1  -14%
4. CN(C)CCCNC(=O)c1ccc(N(C)S(=O)(=O)c2ccccc2)cc1  -13.4%
5. CCC(=O)N1CCN(c2nc3ccc([N+](=O)[O-])cc3s2)CC1  -8.8%
6. CCOc1ccccc1NC1=CC(=O)CC(c2ccccc2)C1 (stereo not given)  -8.1%
7. Cc1cc(C)c(-n2c(O)c(/C=C3\C=Nc4ccccc43)c(=O)[nH]c2=O)c(C)c1  -4.1%
8. Cc1cc(C)c2oc(-c3ccc(C)c(NC(=O)c4ccc(Br)o4)c3)nc2c1  -3.8%
9. CCOc1ccc2nc(SC)nc(C)c2c1  -3.6%
10. C=CCn1c(O)c(/C=C2\C=Nc3ccccc32)c(=O)[nH]c1=S  -2.9%
11. Cc1ccc(C(C)C)c(OCC(=O)Nc2ccc(NC(=O)c3ccccc3Cl)cc2)c1  -2.1%
12. O=C(Nc1ccccc1C(=O)N=Nc1c(O)[nH]c2ccc([N+](=O)[O-])cc12)c1ccccc1  -1.3%
13. COC(C)(C)c1cc(-c2cccc3ccccc23)nc(N)n1  0%
14. COc1cc(OC)c(OC)cc1/C=N/NC(=O)CSc1nc2ccccc2[nH]1  0.1%
15. Cc1sc2nc(SCC(=O)NCCO)n(-c3ccccc3)c(=O)c2c1C  1.9%
16. O=C(c1ccc(Br)cc1)N1CCN(c2nc3ccc([N+](=O)[O-])cc3s2)CC1  3.2%
17. COc1ccc(COCC(O)CN2CC(C)OC(C)C2)cc1OC (stereo not given)  4%
18. C=CCSc1nc(C)c2cc(OCC)ccc2n1  7.4%
19. Cc1c(Cl)cccc1N=Cc1ccc[nH]1  11.3%
20. COC(=O)c1c(NC(=O)Nc2ccc(Cl)c(Cl)c2)sc2c1CCC2  11.8%
21. CCN1CCc2c(sc(NC(=O)Nc3ccc(Cl)cc3)c2C(N)=O)C1  21.3%
22. O=C(c1cccc2ccccc12)N1CCN(c2nc3ccc([N+](=O)[O-])cc3s2)CC1  28.9%
23. O=c1[nH]c(=O)n(Cc2ccc(F)cc2)c(O)c1/C=C1/C=CC=N1  32%
24. O=c1[nH]c(=O)n(-c2cccc(Br)c2)c(O)c1/C=C1\C=Nc2ccccc21  33.4%
25. O=c1[nH]c(=O)n(Cc2ccc(F)cc2)c(O)c1/C=C1\C=Nc2ccccc21  51.3%
26. CCOC(=O)CC(=O)CSc1nc(C)c2cc(OCC)ccc2n1  67.2%
27. Cc1cc(C)cc(-n2c(O)c(/C=C3\C=Nc4ccccc43)c(=O)[nH]c2=O)c1  71.2%
28. O=C(c1ccc(Cl)cc1Cl)N1CCN(c2nc3ccc([N+](=O)[O-])cc3s2)CC1  100%
29. CCN1CCc2c(sc(NC(=O)Nc3ccc(Cl)c(Cl)c3)c2C(N)=O)C1  111%
30. Cc1ccccc1C(=O)N1CCN(c2nc3ccc([N+](=O)[O-])cc3s2)CC1  161%
